Sampled rows, rich in hits. Any-hit rate of the full collection: about 8.7%.
Sfp PPTase inh: inhibitors of Bacillus subtilis Sfp phosphopantetheinyl transferase. actives 3.5% (n = 310,000). Potency, µM, for the others: largest response in the series, negative = inhibition, most hits filed as inhibitors. Biochemical Sfp PPTase activity, qHTS. AID 1490;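 note: the enzyme is Sfp with the accession as filed and its product quenches rhodamine fluorescence; 0% = enzyme reaction without inhibitor and -100% = no enzyme wells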
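Buffer: 50 mM Hepes-Na pH 7.6, 10 mM MgCl2, 0.01% Nonidet P-40, 0.01% BSA. Enzyme 15 nM, pre-exposed to compound 15 min; substrates then added and fluorescence change tracked over 30 min.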
ALOX12 inh: inhibitors of human 12S-lipoxygenase ALOX12; P18054; purified 12hLO, xylenol orange hydroperoxide absorbance; Potency, µM (series often up to 108 µM), for inactives: top-dose activity change, negative = inhibition, most hits filed as inhibitors; actives 1.1% (n = 580,000); AID 1671190; note: % is set by controls: 0 for no effect and ±100 for the full control effect
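Purified human 12hLO (150 nM final) in 25 mM Hepes, 0.01% Triton X-100, pH 7.0 was preincubated 15 min at room temperature with compound. Then 40 uM arachidonic acid was added, 30 min. Hydroperoxide was read by Fe-XO absorbance ratio 573/405 nm.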
G9a inh: inhibitors of human histone lysine methyltransferase G9a; Q96KQ7; G9a H3K9 monomethylation, AlphaScreen, 2 h; Potency, µM (highest dose often 102 µM), for inactives: at the highest dose activity, negative = inhibition, usual class: inhibitors; actives 8.8% (n = 350,000); AID 504332; note: % is set by controls: 0 for no effect and ±100 for the full control effect; nearly all actives have a fitted effect of over 75% in size
Target sequence (Q96KQ7 913-1193 limits assumed): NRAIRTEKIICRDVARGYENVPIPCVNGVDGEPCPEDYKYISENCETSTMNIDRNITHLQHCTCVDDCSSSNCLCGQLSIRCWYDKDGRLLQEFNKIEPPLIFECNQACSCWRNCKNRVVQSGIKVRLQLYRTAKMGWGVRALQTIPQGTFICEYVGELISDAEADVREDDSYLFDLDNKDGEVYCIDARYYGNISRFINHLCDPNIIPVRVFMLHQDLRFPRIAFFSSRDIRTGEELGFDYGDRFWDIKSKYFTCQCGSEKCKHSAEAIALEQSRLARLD
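AlphaScreen detection with an anti-monomethyl H3K9 antibody quantified product after a 2 h room-temperature reaction containing 500 nM biotinylated H3K9 peptide, 20 µM SAM and 20 nM enzyme, which had been preincubated 15 min with compound.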
JMJD2A Tudor: inhibitors of human JMJD2A Tudor domain | AlphaScreen JMJD2A-Tudor / H3K4me3 peptide binding | Potency, µM (top dose mostly 114 µM), for the others: at the highest dose activity change, negative = inhibition, hits mostly inhibitors | actives 4.4% (n = 390,000); note: % is set by controls: 0 for no effect and ±100 for the full control effect; nearly all actives have a fitted effect of over 50% in size
HP1b binding inh: HP1-beta chromodomain-methylated histone interaction inhibition; AlphaScreen HP1-beta / biotin-H3K9me3 peptide binding; Potency, µM (series often up to 114 µM), without a hit: at the highest dose activity change, negative = inhibition, usual class: inhibitors; actives 0.56% (n = 390,000); note: nearly all actives have a fitted effect of over 70% in size
Target sequence (P83916 whole entry, looked up): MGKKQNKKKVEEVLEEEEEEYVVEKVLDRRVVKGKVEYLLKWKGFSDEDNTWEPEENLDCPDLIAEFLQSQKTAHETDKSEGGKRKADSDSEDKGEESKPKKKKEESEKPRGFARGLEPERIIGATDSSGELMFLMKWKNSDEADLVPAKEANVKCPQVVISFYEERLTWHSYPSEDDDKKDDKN
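Compound inhibition of the preformed complex between 50 nM HP1-beta and 50 nM biotinylated H3K9me3 peptide was read by AlphaScreen. Buffer was PBS pH 7.4 with 0.01% Tween-20. Incubations ran 30 min at room temperature, with 10 ug/mL donor/acceptor beads.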
BAZ2B block: inhibitors of human BAZ2B bromodomain; actives 4.4% (n = 360,000); AlphaScreen BAZ2B-H3K14Ac peptide displacement; Potency, µM (top dose mostly 114 µM), without a hit: at the highest dose activity change, negative = inhibition, hits mostly inhibitors; Q9UIF8; note: % is set by controls: 0 for no effect and ±100 for the full control effect; nearly all actives have a fitted effect of over 60% in size
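AlphaScreen displacement of biotin-H3(5-23)K14Ac peptide (50 nM final) from BAZ2B (50 nM final) in PBS pH 7.4, 0.01% Tween-20; complex preformed 30 min RT, then compounds (top 110 uM) 30 min RT, beads 20 min dark.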
Active calls of the source: *; ? = inconclusive; . = not tested or not shown; [ ] = dose if it differs, or a comment. Calls come from the whole dose curve; as a rule, active = well fitted curve in the direction sought with a large enough effect; inconclusive = small, poorly fitted or top-dose-only effect, or another doubt; inactive = no such curve, though single readings can be large; an effect the other way counts as inactive or inconclusive. Potency is the fitted concentration of half-maximal effect.

SMILES	Sfp PPTase inh	ALOX12 inh	G9a inh	JMJD2A Tudor	HP1b binding inh	BAZ2B block
CCc1cc(-c2n[nH]c(=S)n2Cc2ccccc2)cs1	-23.6%	?	?	56.2µM*	-4.5%	-23.6%
N#Cc1nc(-c2ccc([N+](=O)[O-])cc2)oc1NCCN1CCOCC1	.	2.4%	.	.	.	.
O=C(O)Cc1ccc(C(=O)c2ccc(F)cc2)s1	8.9%	0.0%	?	-0.3%	45.2%	5.5%
CN1CCN(Cc2nc(C3(O)CCN(Cc4ccccc4C(F)(F)F)CC3)cs2)CC1	.	25.4%	.	.	.	.
COCCCNC(=O)C1(CCO)CC12CCOCC2 (stereo unspecified)	.	14.7%	.	.	.	.
COC(=O)c1ccc(N/N=C/c2cc([N+](=O)[O-])cc(OC)c2O)cc1	-15.0%	?	?	-18.2%	29.0%	-16.0%
COc1ccc(C(=O)N2CCC(C(=O)N3CCN(c4ccccc4)CC3)CC2)cc1	.	.	.	-5.9%	22.2%	.
CC1CCCCC1NC(=O)c1cccc(S(=O)(=O)N2CCN(C)CC2)c1 (stereo unspecified)	.	10.2%	44.7µM*	-19.3%	7.3%	-6.0%
C=CCn1c(COc2ccccc2)nnc1SCc1ccc(C#N)cc1	6.4%	-4.4%	-1.5%	-9.6%[11.4 µM]	-3.2%	-4.7%
CCOC(=O)N1CCN(C(=O)CSc2nnc(-c3cc(OC)cc(OC)c3)o2)CC1	23.2%	0.0%	-3.8%[12.7 µM]	-6.1%	26.6%	11.6%
CCCCn1c(N)c(N(CC(C)C)C(=O)Cc2ccc3c(c2)OCCO3)c(=O)[nH]c1=O	.	?	50.1µM*	-9.5%	26.2%	-3.8%
O=C(N/N=C/c1cc([N+](=O)[O-])ccc1O)c1ccncc1	4.1%	-7.2%	.	22.4µM*	42.6%	10µM*
Nc1cccc(OCC2CCCO2)c1 (stereo unspecified)	.	7.08µM*	.	.	.	.
O=C(Nc1ccc(Cl)cc1)OCCN1CCOCC1	.	-1.9%	.	-12.4%	16.2%[57 µM]	.
O=C(Cc1cccc2cccnc12)NC1CCS(=O)(=O)C1 (stereo unspecified)	.	3.0%	.	.	.	.
Cc1cc(Cl)cc(C)c1OCCn1ccnc1	2.7%	6.4%	-12.1%	-26.8%	28.1%	-37.0%
Cn1cc(Cl)c(C(=O)NNC(=S)NCc2ccco2)n1	56.2µM*	-1.2%	39.8µM*	-24.5%	-5.3%	9.4%
CN1CCC(N[C@@H]2CCC[C@@H](C(=O)NC3CC3)CC(=O)N(C)C2)CC1	.	30.0%[176 µM]	.	.	.	.
O=C1CCCN1CCCN1C(=O)[C@H]2CN(Cc3cccc(Cl)c3)C[C@H]2C1=O	.	50.5%	.	.	.	.
O=c1[nH]c(C2CCN(S(=O)(=O)c3ccc([N+](=O)[O-])cc3)CC2)nc2c1nnn2Cc1ccccc1	-5.3%	-12.6%	-2.0%	-18.6%	4.3%	?
CCOc1cc(CNCCc2ccc(S(N)(=O)=O)cc2)ccc1OCc1ccccc1	11.2µM*	-22.1%	9.6%	-5.8%	23.9%	?
COc1ccc(-n2cnnc2SC(C)c2nc3sc(C)c(C)c3c(=O)[nH]2)cc1 (stereo unspecified)	89.1µM*	-21.9%	?	.	.	1.8%
Cc1ccc(-c2ccc(Oc3ccc(C#N)c(C#N)c3)cc2)cc1	.	6.9%	.	.	.	.
Cc1ccc(OCCSc2ncnc3nc[nH]c23)cc1	-9.9%	22.4%	39.8µM*	-6.5%	36.3%	-7.4%
Cn1c(=O)cc(OCC(=O)NCCCN2CCN(c3cccc(Cl)c3)CC2)c2ccccc21	-7.4%	361.0%	50.1µM*	-35.2%	16.6%	-29.5%
SMILES	Sfp PPTase inh	ALOX12 inh	G9a inh	JMJD2A Tudor	HP1b binding inh	BAZ2B block
COc1ccc(NC(=S)N/N=C2\CC(C)(C)Oc3ccc(OC)cc32)cc1	-4.6%	?	?	-20.2%	-18.9%	?
Cn1c(C(=O)Nc2ccccc2)cc2sccc21	-4.7%	-23.2%	1.58µM*	-29.3%	5.3%	?
Cc1sc(NC(=S)NC(=O)CCc2ccccc2)c(C(N)=O)c1C	-20.5%	-13.7%	?	-13.2%	-5.1%	-8.2%
Cc1cc(O)c2c(c1O)C(=O)C(O)=C(O)C2=O	44.7µM*	28.2µM*	.	.	.	.
CCOC(=O)/C(=C\c1cccnc1)C(=O)c1cc(C(C)=O)c(Nc2ccccc2)s1	39.8µM*	.	10µM*	?	-10.7%	56.2µM*
CCOc1ccc(CN2CCN(Cc3ccc4c(c3)c3ccccc3n4CC)CC2)cc1	.	?	4.47µM*	22.4µM*	?	10µM*
Cc1ccc(NC(=O)COC(=O)CCc2nc3ccccc3c(=O)[nH]2)cc1Cl	8.6%	-7.1%	35.5µM*	12.7%	29.6%	-12.2%
COc1ccc(-c2nnc(SCC(=O)Nc3cc(C)on3)n2N)cc1OC	7.1%	11.6%	50.1µM*	-17.1%	36.6%	-4.8%
Cc1ccc(Cn2c(CN3CCN(C(=O)c4ccco4)CC3)nc3c2c(=O)n(C)c(=O)n3C)cc1	-0.2%	-5.0%	50.1µM*	-6.7%	27.3%	-9.5%
Cc1n[nH]c(=S)n(/N=C/c2cccc([N+](=O)[O-])c2)c1=O	-12.4%	?	-7.3%	?	28.7%	3.1%
CCN1CCN(c2ccc(S(=O)(=O)N3CCCCC3)cc2NC(=O)/C=C/c2ccc(OC)c(OC)c2)CC1	.	?	22.4µM*	-35.2%	-6.0%	?
CC1=C[C@@H](CNC2CCOCC2)[C@H](C(C)C)C[C@H]1Cc1nc2ccccc2n1C	.	73.6%[176 µM]	.	.	.	.
O=S(=O)(/N=C(\c1ccccc1)N1CCOCC1)c1cccs1	18.5%	0.0%	8.8%[12.7 µM]	-9.4%	48.8%	7.3%
CC1CC(=O)N(c2ccc(C(C)C)cc2)C(=O)C1	13.0%	6.5%	.	-6.0%	35.9%	23.0%
C[N+]1(CCCCCCCCCCCCCO)CCCC1	.	28.2µM*	.	.	.	.
C=CCNCCCCOc1ccc(Br)cc1C	?	-23.1%	2.51µM*	2.51µM*	?	79.4µM*
Fc1ccc(-c2nc(CC3CCNC3)no2)cc1 (stereo unspecified)	.	68.2%	.	.	.	.
CCCCn1c(=O)[nH]c2nc3cc(N)ccc3nc2c1=O	56.2µM*	?	3.55µM*	-25.1%	6.9%	?
CN1CCC([C@@H]2CN(C(=O)NCCc3ccccc3)C[C@H]2C(N)=O)CC1	.	46.1%	.	.	.	.
COCCCn1c(SCC(=O)Nc2ccc(NC(C)=O)cc2)nc2sc3c(c2c1=O)CCC3	-1.0%	14.1%	44.7µM*	-14.0%	0.1%	-14.2%
O=c1c2ccccc2c(-c2n[nH]c(=S)o2)nn1Cc1ccccc1	79.4µM*	?	3.98µM*	?	56.4%	-35.9%
O=C1OC(c2cccs2)=N/C1=C\c1ccc(-c2cccc(Cl)c2)o1	79.4µM*	?	35.5µM*	-29.1%	7.6%	?

Screens from PubChem BioAssay.
